The record followed here is PubChem BioAssay (EPA / NIEHS).

Results filed as inconclusive are left out. Active and inactive are the calls of the source. The calls were made as follows, unless noted: active = hit-call score of the fitted dose curve at least 0.9, where 1 is the maximum; inactive = score below 0.9.

Assay [1] in a line: ATG_TGFb_CIS: Attagene CIS-FACTORIAL HepG2 Assay for human Transforming Growth Factor (TGF) (AID 2282967). The note with it: HepG2 Attagene CIS TGFb reporter, mRNA transcription; actives raise or lower the signal. In outline:
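HepG2 cells transiently transfected with cis-promoter-driven multiplexed reporter units; 24 h compound exposure. Reporter mRNA measured by RT-PCR, 6-FAM labeling, HpaI digestion and capillary electrophoresis; bidirectional fit versus DMSO baseline.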

Assay [2] addresses X-box-binding protein 1 (Homo sapiens) (UniProt P17861). Briefly: ATG_Xbp1_CIS: Attagene CIS-FACTORIAL HepG2 Assay for human X-box Binding Protein 1 (XBP1) (AID 2282972). Particulars: HepG2 XBP1 cis-element reporter, Attagene multiplex; actives raise or lower the signal. In outline:
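After a 24-hour chemical exposure of HepG2 cells carrying cis-regulated reporters, reporter mRNA levels are assessed. Quantification uses RT-PCR, 6-FAM labelling and capillary electrophoresis. Gain- or loss-of-signal is fitted against DMSO.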

In assay [3] the target is Nuclear receptor subfamily 1 group I member 3 (Homo sapiens) (UniProt Q14994). Briefly: ATG_CAR_TRANS: Attagene TRANS-FACTORIAL HepG2 Assay for human Constitutive Androstane Receptor (CAR) (AID 2282969; active = hit-call score of the fitted dose curve at least 0.9, where 1 is the maximum;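 also: activators raise reporter mRNA above DMSO so AC50 marks induction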). The note with it: HepG2 Attagene TRANS-FACTORIAL CAR reporter. The procedure, abridged: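 Readout is reporter mRNA induction, quantified by fluorescent primer extension and capillary electrophoresis after RT-PCR. Cells were HepG2 transiently carrying chimeric NR-Gal4 constructs with GAL4-UAS reporters, treated for 24 h; activity scored upward from DMSO.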
Nuclear receptor subfamily 1 group I member 3 (Homo sapiens), sequence (Q14994 whole entry, looked up, the tested form may be a part): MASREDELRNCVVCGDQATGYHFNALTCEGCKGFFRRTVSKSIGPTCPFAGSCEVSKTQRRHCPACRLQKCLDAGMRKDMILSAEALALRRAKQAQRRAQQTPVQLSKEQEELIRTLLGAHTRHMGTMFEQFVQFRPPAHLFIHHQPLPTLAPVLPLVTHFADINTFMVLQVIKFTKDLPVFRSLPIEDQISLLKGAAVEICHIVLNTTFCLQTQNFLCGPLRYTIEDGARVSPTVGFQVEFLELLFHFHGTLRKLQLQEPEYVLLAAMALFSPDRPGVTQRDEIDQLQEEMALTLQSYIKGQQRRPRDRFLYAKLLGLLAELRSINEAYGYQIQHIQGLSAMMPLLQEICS

The nature of assay [4]: ATG_M_19_TRANS: Attagene TRANS-FACTORIAL HepG2 Assay for M19 Transcription Factor (Internal Marker) (AID 2282974; active = hit-call score of the fitted dose curve at least 0.9, where 1 is the maximum). The note with it: HepG2 Attagene TRANS-FACTORIAL M19 internal marker reporter. In outline:
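Transfected HepG2 (GAL4-UAS MRTUs), 24 h compound, TriZol RNA, DNase-treated RT, reporter PCR, FAM label, HpaI digest, CE fluorescence; gain vs DMSO.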

A short description of assay [5]: ATG_Hpa5_TRANS: Attagene TRANS-FACTORIAL HepG2 Assay for human GAL4-Hpa5 Hepatocyte Transcription Factor Basal Promoter (AID 2282975; active = hit-call score of the fitted dose curve at least 0.9, where 1 is the maximum;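 also: hits are increases in reporter mRNA over DMSO baseline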). Particulars: HepG2 Attagene GAL4-Hpa5 transcription reporter. The procedure, abridged: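 Basal-promoter GAL4 background control within the HepG2 trans-factorial panel of transiently transfected reporter units. Reporter mRNA is measured 24 h after dosing by RT-PCR and capillary electrophoresis, fitted for gain of signal versus DMSO.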

In assay [6] the target is Steroid hormone receptor ERR1 (Homo sapiens) (UniProt P11474). Briefly: ATG_ERRa_TRANS: Attagene TRANS-FACTORIAL HepG2 Assay for human Estrogen-Related Receptor alpha (ERRa) (AID 2282971; active = hit-call score of the fitted dose curve at least 0.9, where 1 is the maximum). The note with it: HepG2 Attagene TRANS reporter, ERRa transactivation. In outline: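 Reporter transcript induction was quantified by RT-PCR and capillary electrophoresis of FAM-labelled, HpaI-cut products after 24 h treatment of HepG2 cells carrying transiently transfected GAL4-UAS reporter units and an exogenous ERRa-Gal4 fusion; activity scored as increase over DMSO.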
Steroid hormone receptor ERR1 (Homo sapiens), sequence (P11474 whole entry, looked up, the tested form may be a part): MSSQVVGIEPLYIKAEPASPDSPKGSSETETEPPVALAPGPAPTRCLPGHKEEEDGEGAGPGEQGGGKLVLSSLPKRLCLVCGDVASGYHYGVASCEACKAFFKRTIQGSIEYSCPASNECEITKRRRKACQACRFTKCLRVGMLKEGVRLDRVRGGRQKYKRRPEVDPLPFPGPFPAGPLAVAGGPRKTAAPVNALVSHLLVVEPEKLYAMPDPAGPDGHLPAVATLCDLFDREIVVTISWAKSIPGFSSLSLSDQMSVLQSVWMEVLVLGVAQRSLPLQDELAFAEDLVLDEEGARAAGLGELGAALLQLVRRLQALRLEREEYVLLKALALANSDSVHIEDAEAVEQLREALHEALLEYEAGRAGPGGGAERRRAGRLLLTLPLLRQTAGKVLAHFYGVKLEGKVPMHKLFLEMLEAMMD

Assay [7] deals with Androgen receptor (Homo sapiens) (UniProt P10275). The experiment in a line: ATG_AR_TRANS: Attagene TRANS-FACTORIAL HepG2 Assay for human Androgen Receptor (AR) (AID 2282973; active = hit-call score of the fitted dose curve at least 0.9, where 1 is the maximum). Particulars: HepG2 Attagene TRANS-FACTORIAL AR reporter transcription. The procedure, abridged:
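Steps: transfect HepG2 with multiple GAL4-UAS reporter transcription units (TRANS format, exogenous NR-Gal4 protein); dose 24 h; isolate RNA, reverse-transcribe, PCR-amplify, FAM-label, HpaI-digest; resolve by capillary electrophoresis. Positive direction vs DMSO.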

X-box-binding protein 1 (Homo sapiens), sequence (P17861 whole entry, looked up): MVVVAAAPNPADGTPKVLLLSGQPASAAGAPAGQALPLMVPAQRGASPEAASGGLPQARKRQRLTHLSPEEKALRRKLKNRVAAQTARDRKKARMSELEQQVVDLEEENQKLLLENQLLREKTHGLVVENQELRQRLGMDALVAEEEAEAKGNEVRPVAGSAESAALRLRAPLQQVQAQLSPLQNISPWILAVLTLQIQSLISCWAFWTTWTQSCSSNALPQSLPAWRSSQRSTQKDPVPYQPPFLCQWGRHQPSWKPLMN
Androgen receptor (Homo sapiens), sequence (P10275 whole entry, looked up, the tested form may be a part): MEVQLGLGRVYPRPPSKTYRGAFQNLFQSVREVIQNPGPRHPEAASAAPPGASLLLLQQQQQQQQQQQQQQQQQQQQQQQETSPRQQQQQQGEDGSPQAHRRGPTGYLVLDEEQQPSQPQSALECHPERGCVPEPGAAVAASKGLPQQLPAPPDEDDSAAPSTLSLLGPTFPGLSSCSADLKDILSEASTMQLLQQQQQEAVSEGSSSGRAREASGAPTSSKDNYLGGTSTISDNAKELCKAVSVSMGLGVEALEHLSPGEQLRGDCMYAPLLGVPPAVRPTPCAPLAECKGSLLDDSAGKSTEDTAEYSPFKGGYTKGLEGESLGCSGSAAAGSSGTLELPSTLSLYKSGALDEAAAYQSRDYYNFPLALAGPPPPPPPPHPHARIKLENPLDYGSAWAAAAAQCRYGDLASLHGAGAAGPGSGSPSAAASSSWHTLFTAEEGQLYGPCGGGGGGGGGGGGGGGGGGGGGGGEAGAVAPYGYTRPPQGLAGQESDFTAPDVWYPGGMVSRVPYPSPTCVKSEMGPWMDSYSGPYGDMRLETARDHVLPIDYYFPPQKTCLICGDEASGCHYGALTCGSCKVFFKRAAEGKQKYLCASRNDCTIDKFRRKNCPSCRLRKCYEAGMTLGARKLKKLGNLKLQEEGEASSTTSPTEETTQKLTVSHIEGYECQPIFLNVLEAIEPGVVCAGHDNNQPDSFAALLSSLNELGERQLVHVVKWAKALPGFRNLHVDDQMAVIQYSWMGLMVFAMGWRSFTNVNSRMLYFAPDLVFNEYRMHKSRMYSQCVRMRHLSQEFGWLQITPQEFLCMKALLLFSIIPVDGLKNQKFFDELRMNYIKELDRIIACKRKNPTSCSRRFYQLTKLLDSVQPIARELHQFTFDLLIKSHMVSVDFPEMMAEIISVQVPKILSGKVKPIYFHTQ

With `CSc1nnc(C(C)(C)C)c(=O)n1N`, the call in assay [1] and in assay [2] was inactive.
Consider `CN1COCN(Cc2cnc(Cl)s2)C1=N[N+](=O)[O-]`, for which the compound was classed as inactive in assay [1] and in assay [2].
For `CCNc1nc(Cl)nc(NC(C)(C)C#N)n1`, the outcome in assay [1], in assay [3], in assay [2], in assay [4] and in assay [5] was inactive.
`CN(C)NC(=O)CCC(=O)O`: the compound was called inactive in assay [1], in assay [6] and in assay [2].
For `CC(C)=CC1C(C(=O)OCN2C(=O)C3=C(CCCC3)C2=O)C1(C)C` (stereo unspecified), the outcome in assay [1], in assay [7], in assay [4] and in assay [5] was inactive. Moreover, the concentration at half-maximal activity (AC50) (in general, the concentration at which the activity in the assay is half-maximal) in assay [2] is 50 µM (active).
Consider `Nc1nc(N)nc(NC2CC2)n1`, for which the outcome in assay [1], in assay [6], in assay [2] and in assay [4] was inactive.
